LmPK inh = LmPK (Leishmania mexicana) enzyme inhibition; Q27686; actives 0.37% (n = 290,000); Potency, µM (top dose mostly 57.5 µM), inactives show at the highest dose activity change, negative = inhibition, usual class: inhibitors; purified LmPK, Kinase-Glo ATP luminescence, 1 h; also: potency is read from the fitted curve at half-maximal effect; % is scaled to controls: 0 for no effect and ±100 for the full control effect
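In 50 mM imidazole pH 7.2 with 7 mM MgCl2, LmPK (0.1 nM) turned over PEP (0.5 mM) and ADP (0.1 mM) for 1 h at room temperature. Luciferase read-out of ATP.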
Shiga inhibitor = blocks Shiga toxin action in Vero cells. actives 9.2% (n = 290,000). inhibition, % at 38.7 µM. AID 2315. Vero cells, Shiga toxin protein synthesis inhibition reporter; in the data active = inhibition mostly above about 28%, no sharp cut-off; inactive = mostly below about 43%; also: 0% is about no effect
Giardia FBPA inh = Giardia lamblia aldolase inhibition | A8B2U2 | purified Giardia FBPA | Potency, µM (doses to about 59.6 µM), for the others: at the top dose activity, negative = inhibition, most hits filed as inhibitors | actives 0.71% (n = 290,000) | AID 2451; also: potency is read from the fitted curve at half-maximal effect; % is scaled to controls: 0 for no effect and ±100 for the full control effect; nearly all actives have a fitted effect of over 55% in size
Target sequence (A8B2U2 whole entry, looked up): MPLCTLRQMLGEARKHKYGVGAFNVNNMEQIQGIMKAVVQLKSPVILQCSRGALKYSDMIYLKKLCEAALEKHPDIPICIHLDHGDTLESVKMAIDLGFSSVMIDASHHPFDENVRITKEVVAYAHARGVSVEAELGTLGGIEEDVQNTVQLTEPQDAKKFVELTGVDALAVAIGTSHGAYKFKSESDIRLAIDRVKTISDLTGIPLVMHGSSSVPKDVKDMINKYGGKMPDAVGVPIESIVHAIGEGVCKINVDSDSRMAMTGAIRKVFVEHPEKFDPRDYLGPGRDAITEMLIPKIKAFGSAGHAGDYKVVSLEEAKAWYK
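Giardia FBPA (40 nM reagent) was preincubated 10 min at RT with compound (up to 57.5 uM final), then substrate plus GAPDH/TPI/NAD/arsenate coupling system with diaphorase/resazurin was added; resorufin fluorescence (525/598 nm) was read after 20 min.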
TbPYK inhibitor = T. brucei pyruvate kinase inhibition; TbPYK enzyme, Kinase-Glo Plus ATP luminescence, 45 min; Potency, µM (titrated, usually from 76.8 µM), without a hit: top-dose activity, negative = inhibition, hits mostly inhibitors; actives 0.12% (n = 410,000); also: potency is read from the fitted curve at half-maximal effect; % is scaled to controls: 0 for no effect and ±100 for the full control effect; nearly all actives have a fitted effect of over 50% in size
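Quantitative HTS: titrated library compounds versus trypanosomal pyruvate kinase in TEA buffer (pH 7.2) containing KCl, MgCl2, BSA and Tween-20. Reactions were initiated with ADP, 130 uM final. Kinase-Glo Plus luminescence was read after 45 min at RT.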
CHX counter = affects cycloheximide protein synthesis inhibition readout, counter-screen | max response, % | actives 12% (n = 300,000) | cell reporter, cycloheximide protein synthesis inhibition counterscreen; in the data active = max response mostly above about 13%, no sharp cut-off; inactive = mostly below about 14%; also: read at 38.3 µM for the half of the compounds with a filed dose; 0% is about no effect
Sm TGR inh = S. mansoni TGR enzyme inhibition; purified TGR, DTNB reduction, TNB absorbance 405 nm; Potency, µM (series often up to 114 µM), without a hit: top-dose activity change, negative = inhibition, most hits filed as inhibitors; Q962Y6; AID 485364; actives 3% (n = 360,000); also: potency is read from the fitted curve at half-maximal effect; % is scaled to controls: 0 for no effect and ±100 for the full control effect; nearly all actives have a fitted effect of over 60% in size
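First, TGR (20 nM dispensed) and NADPH were mixed with compound. Second, a 15 min room-temperature incubation followed. Third, further NADPH and then DTNB were added to start the reaction. Finally, TNB absorbance was monitored kinetically.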
* hit, by the source's call; ? = inconclusive; . = no result given; [ ] = dose if it differs, or a comment. Many of the other results were omitted from the sample, so hits are more common in it than they were. Unless noted, calls follow the shape of the dose curve; as a rule, active = well fitted curve in the direction sought with a large enough effect; inconclusive = small, poorly fitted or top-dose-only effect, or another doubt; inactive = no such curve, though single readings can be large; an effect the other way counts as inactive or inconclusive.

SMILES	LmPK inh	Shiga inhibitor	Giardia FBPA inh	TbPYK inhibitor	CHX counter	Sm TGR inh
COc1ccc(OC)c(C(=O)NC2CCSc3ccccc32)c1 (configuration not stated)	-6%	-5	26%	-1%	-2	-1%
O=C(Nc1nc2c(s1)CCCC2)c1ccc(Br)s1	-7%	111*	-15%	-9%	42*	7%
CCSc1nc(N)c2c(C)c(C)sc2n1	3%	21	2%	?	2	-3%
Cc1ccccc1N1CCN(C(=O)c2ccccc2NC(=O)/C=C\C(=O)O)CC1	-5%	-5	9%	-51%	-1	?
COc1ccc(C2C=C(c3ccccc3)Nc3nc(CCCO)nn32)cc1 (configuration not stated)	4%	-7	-9%	-9%	8	25µM*
COc1cccc(CNC(=O)CSc2cc(C)[nH]c(=O)n2)c1	.	.	.	2%	.	4%
Cc1cccc(NC(=S)NC(=O)/C=C/c2ccco2)n1	-3%	121*	-23%	-8%	48*	?
Cc1ccc(F)c(NC(=S)Nc2cccc3ccccc23)c1	-10%	58*	?	.	36*	8%
CCCC[n+]1ccn(C2=C([O-])c3ccccc3C(=O)/C2=N\S(=O)(=O)c2ccccc2)c1	-7%	-4	.	5%	-2	3%
Cc1nc2cc(NC(=O)c3ccc(S(=O)(=O)N(C)c4ccccc4)cc3)ccc2o1	-5%	126*	-1%	-11%	30*	3%
O=C1CC(SCc2nc3ccccc3[nH]2)C(=O)N1c1ccc(F)c(Cl)c1 (configuration not stated)	5%	-6	-3%	.	-3	40µM*
Cc1ccc(CSCCNC(=O)c2ccc(N(C)S(=O)(=O)c3ccccc3)cc2)cc1	-1%	14	-1%	-11%	5	2%
O=c1c(NCCc2ccc(Cl)cc2)nccn1-c1ccccc1	.	.	.	-4%	.	-9%
NNC(=O)c1cccc(COc2ccc3c(c2)CCC3)c1	-1%	196*	-3%	-1%	206*	14%
CCOC(=O)c1c(C)[nH]c(CCC(=O)Nc2c(C)cccc2CC)c1C	.	.	.	-5%	.	-4%
Cc1nc2cc(NC(=O)c3ccc(Br)s3)ccc2s1	-9%	117*	.	5%	63*	-24%
Cc1cc2c(s1)c1cnn(Cc3ccc(C(C)C)cc3)c(=O)c1n2C	.	-3	.	.	-2	.
CCc1ccc(NC(=O)C(NS(=O)(=O)c2cccs2)C(C)C)cc1 (configuration not stated)	.	.	.	-6%	.	4%
O=C(Nc1ccccc1)Nc1cccc2cccnc12	-1%	122*	-22%	-4%	36*	19%
O=C(c1cc(-c2ccc(F)cc2)on1)N1CCCC1	-13%	66*	4%	-1%	50*	7%
CC(=O)OC1CC(OC2C(O)CC(OC3C(O)CC(O[C@H]4CC[C@]5(C)C6CC[C@]7(C)[C@@H](C8=CC(=O)OC8)[C@@H](O)C[C@]7(O)[C@@H]6CC[C@@H]5C4)OC3C)OC2C)OC(C)C1OC1OC(CO)C(O)C(O)C1O (some centres not stated)	.	.	.	1%	.	.
COc1ccc(S(=O)(=O)N(n2c(C)nnc2-n2nc(C)cc2C)S(=O)(=O)c2ccc(OC)cc2)cc1	-5%	20	?	-4%	21*	-2%
COc1cccc(OC)c1C(=O)Nc1nnc(-c2ccc(F)cc2)s1	1%	30*	-4%	-2%	10*	6%
O=C(CSc1nc(O)c(C2CCCCC2)c(=O)[nH]1)NCC1CCCO1 (configuration not stated)	-2%	66*	-5%	-1%	29*	-17%
Cc1cc(C(=O)CN2C(=O)c3cccc(N)c3C2=O)c(C)n1Cc1cccs1	3%	84*	-1%	-29%	34*	-5%
SMILES	LmPK inh	Shiga inhibitor	Giardia FBPA inh	TbPYK inhibitor	CHX counter	Sm TGR inh
CCN(CC)C(=O)c1ccc(Oc2ccc([N+](=O)[O-])cc2Cl)cc1	0%	-12	3%	3%	7	-18%
COC(=O)C1=C[C@@H](C(=O)OC)C2C3=C(C(=O)[C@@]2(C)NC(=O)c2ccccc2)[C@H](C)[C@@H]2C(=O)N(C)C(=O)[C@@H]2[C@@H]3C1 (some centres not stated)	.	23	-9%	.	2	.
O=C(c1cc(-c2ccc(Cl)cc2)nc2ccccc12)N1CCOCC1	.	.	.	-5%	.	-7%
c1cncc(-c2noc(-c3ccc4ccccc4c3)n2)c1	1%	102*	11%	1%	27*	8%
O=S(=O)(NCCC1=CCCCC1)c1cccc(S(=O)(=O)N2CCOCC2)c1	6%	-17	-4%	?	6	2%
CCOC(=O)c1ccc(NC(=O)CC2C(=O)N(c3ccccc3)C(=O)N2C2CCCCC2)cc1 (configuration not stated)	.	.	.	-3%	.	3%
CC(NC(=O)/C(=C/c1ccc2c(c1)OCO2)NC(=O)c1cccc([N+](=O)[O-])c1)C(=O)O (configuration not stated)	-7%	-13	15%	3%	19	0%
O=C(CNc1ccc(Br)cc1)c1ccc(O)cc1	-2%	93*	1%	3%	39*	-8%
COc1ccccc1CNc1ncnc2ccc(-c3cccc(C#N)c3)cc12	.	.	0%	.	.	.
O=C(CCCc1c[nH]c2ccccc12)N1CCCCCC1	1%	38	-5%	0%	20*	-1%
Cc1ccc(-c2nc3c(c(=O)[nH]c(=O)n3Cc3ccccc3)n2Cc2ccccc2)o1	-1%	19	-18%	-6%	-1	18µM*
NS(=O)(=O)c1cccc(NC(=O)COC(=O)/C(=C/c2cccs2)c2cccs2)c1	1%	-11	-6%	-11%	-2	-21%
Cc1ccc(NC(=O)CC2NCCNC2=O)cc1 (configuration not stated)	4%	17	5%	-8%	11*	-7%
CC(=O)c1cc(O)c2ccccc2c1O	-11%	66*	?	-14%	31*	8.9µM*
COc1ccc(-c2cc(OC(=O)c3cccc(Cl)c3)c3c(C)oc(C)c3c(=O)c2)cc1	.	.	.	0%	.	22µM*
COc1ccc2oc(C(=O)N(C)CCOc3ccccc3)c(C)c2c1	-11%	83*	.	-7%	38*	-19%
Cc1cccc(CNc2cc(-c3cccnc3)ncn2)c1	.	.	0%	.	.	.
COc1ccc(OC)c2c1C(=O)C(Cl)=C(Cl)C2=O	-21%	13	1.3µM*	2.8µM*	15*	?
CC(=O)c1ccc(-c2ccc(C(=O)NC3CCCCCC3)o2)cc1	2%	41*	-20%	7%	28*	22µM*
Cc1cc2c3c(cccc3n1)C(=O)c1ccccc1-2	.	.	0%	.	.	.
C=CCC(O)[C@H](Cc1cnc2ccccc2c1)[C@H](/C=C/CCCC)c1ccccc1 (some centres not stated)	.	10	-4%	.	9	.
CC(C)(C)NC(=O)N1CCN(c2nc3ccc(Cl)cc3s2)CC1	8%	42*	2%	-3%	15	3%
COc1ccccc1N1CCN(C(=S)NC(=O)/C=C/c2ccccc2)CC1	-5%	30	0%	-3%	12	8%
CCOC(=O)C1=C(C)OC(N)=C(C#N)C1c1cccs1 (configuration not stated)	-2%	-8	-21%	-11%	-2	?

Screening results from PubChem BioAssay.
